This passage reports growth results from PubChem BioAssay (NCI).

Molecules are shown by their SMILES. “And” between values parts separate entries of the source, which are not always exact repeats. Equal entries are not always repeated. Compounds without any hit were thinned out: in the full panel of roughly 83,000, 20% have a hit.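 The test compound was applied at a single concentration to cells in 96-well plates for 48 hours, and percent growth was recorded.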 The source made the active and inactive calls. Rule for the calls: active = growth percent below 10; inactive = the rest.

Common to all, as to test: NCI-60 one-dose screen, 48 h (100 = growth as untreated, 0 = no growth, -100 = all killed)
One assay relates to SR leukemia. The settings on record: 10 µM.
In another assay the test system is RPMI-8226 leukemia. Conditions: 10 µM.
In the next assay the test system is OVCAR-8 ovarian. Conditions: 10 µM.
The next assay relates to OVCAR-5 ovarian. The settings on record: 10 µM.
The subject of a further assay is OVCAR-4 ovarian. Conditions: 10 µM.
Another assay has as its system SK-OV-3 ovarian. Conditions: 10 µM.
A further assay deals with IGROV1 ovarian. The settings on record: 10 µM.
A further assay relates to OVCAR-3 ovarian. The settings on record: 10 µM.
The next assay concerns HS 578T breast. The settings on record: 10 µM.
In another assay the test system is NCI/ADR-RES ovarian. Conditions: 10 µM.
In the next assay the test system is T-47D breast. The settings on record: 10 µM.
The test system of another assay is MDA-MB-435 melanoma. Conditions: 10 µM.
In a further assay the test system is SW-620 colon. The settings on record: 10 µM.
A further assay has as its system MCF7 breast.
For another assay, the system named is HCT-116 colon. Conditions: 10 µM.
A further assay deals with HCC-2998 colon. Conditions: 10 µM.
In a further assay the test system is KM12 colon. Conditions: 10 µM.
A further assay deals with BT-549 breast. Conditions: 10 µM.

As to `C=CC(=O)OCCCCCCCC`, the growth in the assay on SR leukemia is 82.6% (inactive); in the assay on RPMI-8226 leukemia, 104% (inactive); in the assay with OVCAR-8 ovarian it was 105% (inactive); with OVCAR-5 ovarian, 101% (inactive); in the assay on OVCAR-4 ovarian, 109% (inactive); in the assay on SK-OV-3 ovarian, 108% (inactive). Further, the growth in the assay on IGROV1 ovarian was 114% (inactive); in the assay with OVCAR-3 ovarian, 103% (inactive); with HS 578T breast it was 109% (inactive); in the assay with NCI/ADR-RES ovarian, 105% (inactive); with T-47D breast, 105% (inactive); with MDA-MB-435 melanoma it was 106% (inactive). In addition, the growth was 103% (inactive) with SW-620 colon; 95.3% (inactive) in the assay on MCF7 breast (10 µM unless noted); 100% (inactive) in the assay with HCT-116 colon; 104% (inactive) with HCC-2998 colon; 101% (inactive) in the assay with KM12 colon.
In the case of `COc1cc2c3cc1Oc1c(OC)c(OC)cc4c1C(Cc1ccc(O)c(c1)Oc1ccc(cc1)CC3N(C)CC2)N(C)CC4` (configuration not stated), the growth with SR leukemia is -1.66% (active); in the assay on RPMI-8226 leukemia, -27.4% (active); in the assay on OVCAR-8 ovarian, 7.71% (active); in the assay on OVCAR-5 ovarian it was -0.193% (active); with OVCAR-4 ovarian, 13.5% (inactive); in the assay with SK-OV-3 ovarian, 43% (inactive). In addition, the growth in the assay on IGROV1 ovarian is 13.7% (inactive); in the assay on OVCAR-3 ovarian, 18.8% (inactive); with HS 578T breast it was 55.3% (inactive); in the assay on NCI/ADR-RES ovarian, 0.974% (active); with T-47D breast, -64.6% (active); in the assay on BT-549 breast, 32.8% (inactive). In addition, the growth with SW-620 colon is -46.8% (active); in the assay on MCF7 breast (10 µM) it was -71% (active); in the assay on MCF7 breast (100 µM) it was 81.8% (inactive) and -100% (active); in the assay on HCT-116 colon it was -94.7% (active); in the assay with HCC-2998 colon it was -72.7% (active); in the assay with KM12 colon, 12.9% (inactive).
For the compound `CC(C)OC(C(=O)O)c1ccccc1` (configuration not stated), the growth in the assay with SR leukemia was 125% (inactive); with RPMI-8226 leukemia, 105% (inactive); in the assay with OVCAR-8 ovarian, 109% (inactive); in the assay on OVCAR-5 ovarian, 97.1% (inactive); in the assay on OVCAR-4 ovarian, 96.2% (inactive); in the assay on SK-OV-3 ovarian, 100% (inactive). The growth was 124% (inactive) in the assay with IGROV1 ovarian; 110% (inactive) with OVCAR-3 ovarian; 112% (inactive) with HS 578T breast; 104% (inactive) in the assay with NCI/ADR-RES ovarian; 91.5% (inactive) in the assay with T-47D breast; 100% (inactive) in the assay on BT-549 breast. For the same compound, the growth is 115% (inactive) in the assay on MDA-MB-435 melanoma; 103% (inactive) in the assay with SW-620 colon; 93% (inactive) with MCF7 breast (10 µM unless noted); 101% (inactive) in the assay with HCT-116 colon; 105% (inactive) with KM12 colon.
As for `CC(C)=NNc1ccc([N+](=O)[O-])cc1[N+](=O)[O-]`, the growth in the assay with SR leukemia was 90.6% (inactive); with RPMI-8226 leukemia it was 68.2% (inactive); with OVCAR-8 ovarian, 100% (inactive); in the assay with OVCAR-5 ovarian, 105% (inactive); in the assay with OVCAR-4 ovarian it was 96.5% (inactive); with SK-OV-3 ovarian, 92.9% (inactive). Moreover, the growth in the assay with IGROV1 ovarian was 124% (inactive); with OVCAR-3 ovarian it was 104% (inactive); in the assay with HS 578T breast, 90.5% (inactive); with NCI/ADR-RES ovarian, 93.4% (inactive); in the assay on T-47D breast, 64.9% (inactive); in the assay with BT-549 breast, 90.9% (inactive). The growth is 85.7% (inactive) with SW-620 colon, 93.7% (inactive) in the assay with MCF7 breast (10 µM unless noted), 82.5% (inactive) in the assay on HCT-116 colon and 87% (inactive) with HCC-2998 colon.
Consider `CCC(C#N)(CC)c1ccccc1`, for which the growth with SR leukemia was 108% (inactive); in the assay on RPMI-8226 leukemia it was 104% (inactive); in the assay with OVCAR-8 ovarian, 107% (inactive); with OVCAR-5 ovarian it was 104% (inactive); in the assay with OVCAR-4 ovarian it was 113% (inactive); in the assay on SK-OV-3 ovarian, 102% (inactive). The growth in the assay on IGROV1 ovarian was 112% (inactive); in the assay on OVCAR-3 ovarian it was 109% (inactive); in the assay on HS 578T breast, 108% (inactive); in the assay with NCI/ADR-RES ovarian, 102% (inactive); in the assay with T-47D breast, 95.3% (inactive); with BT-549 breast it was 100% (inactive). Besides, the growth with MDA-MB-435 melanoma is 104% (inactive); with SW-620 colon, 104% (inactive); with MCF7 breast (10 µM unless noted) it was 95.4% (inactive); in the assay with HCT-116 colon, 105% (inactive); in the assay on KM12 colon, 106% (inactive).
With `O=[N+]([O-])c1ccc(Sc2ccncn2)c([N+](=O)[O-])c1`, the growth with SR leukemia was 30.6% (inactive); with RPMI-8226 leukemia, 40% (inactive); in the assay with OVCAR-8 ovarian, 102% (inactive); in the assay on OVCAR-5 ovarian it was 96.3% (inactive); with OVCAR-4 ovarian, 42.9% (inactive); in the assay with SK-OV-3 ovarian, 102% (inactive). In addition, the growth with IGROV1 ovarian is 83% (inactive); in the assay on OVCAR-3 ovarian, 63.7% (inactive); with HS 578T breast, 92.6% (inactive); in the assay on NCI/ADR-RES ovarian, 58% (inactive); with T-47D breast it was 48.3% (inactive); in the assay on BT-549 breast, 74.9% (inactive). Also, the growth in the assay with MDA-MB-435 melanoma is 8.62% (active); in the assay with SW-620 colon, 23% (inactive); with HCT-116 colon, 20.1% (inactive); in the assay on HCC-2998 colon, 90.5% (inactive); in the assay with KM12 colon, 76.2% (inactive).
`CC(C)C(C#N)(C(C)C)C(C)C`: the growth with SR leukemia was 89.8% (inactive); in the assay on RPMI-8226 leukemia it was 96.5% (inactive); in the assay on OVCAR-8 ovarian it was 109% (inactive); in the assay on OVCAR-5 ovarian, 108% (inactive); with OVCAR-4 ovarian, 109% (inactive); with SK-OV-3 ovarian, 109% (inactive). Besides, the growth was 103% (inactive) with IGROV1 ovarian; 107% (inactive) in the assay with OVCAR-3 ovarian; 106% (inactive) in the assay with HS 578T breast; 104% (inactive) with NCI/ADR-RES ovarian; 104% (inactive) in the assay with T-47D breast; 102% (inactive) with BT-549 breast. Further, the growth in the assay with SW-620 colon is 101% (inactive); in the assay with MCF7 breast (10 µM unless noted) it was 97.7% (inactive); with HCT-116 colon, 103% (inactive); with HCC-2998 colon, 110% (inactive); in the assay on KM12 colon it was 103% (inactive).
With `Cc1ccc(C(=O)c2ccccc2)c(C)c1`, the growth in the assay with SR leukemia was 127% (inactive); in the assay on RPMI-8226 leukemia, 98% (inactive); in the assay on OVCAR-8 ovarian, 109% (inactive); in the assay on OVCAR-5 ovarian, 95.3% (inactive); in the assay with OVCAR-4 ovarian it was 103% (inactive); in the assay on SK-OV-3 ovarian it was 99.2% (inactive). Moreover, the growth with IGROV1 ovarian is 101% (inactive); in the assay with OVCAR-3 ovarian, 112% (inactive); in the assay on HS 578T breast, 113% (inactive); in the assay on NCI/ADR-RES ovarian, 99.7% (inactive); in the assay on T-47D breast, 96.4% (inactive); with BT-549 breast it was 99.6% (inactive). Also, the growth in the assay on MDA-MB-435 melanoma was 118% (inactive); in the assay on SW-620 colon it was 98.7% (inactive); in the assay with MCF7 breast (10 µM unless noted), 101% (inactive); with HCT-116 colon it was 94.8% (inactive); with KM12 colon it was 107% (inactive).
In the case of `FC(F)(F)c1ccc2c(c1)N(CCCN1CCN(C3CC3)CC1)c1ccccc1S2`, the growth with SR leukemia was 7.62% (active); with RPMI-8226 leukemia it was 51.9% (inactive); with OVCAR-8 ovarian it was 46.9% (inactive); in the assay on OVCAR-5 ovarian, 89.7% (inactive); in the assay on OVCAR-4 ovarian, 73.6% (inactive); in the assay on SK-OV-3 ovarian it was 83.9% (inactive). Moreover, the growth in the assay with IGROV1 ovarian is 50.2% (inactive); with OVCAR-3 ovarian it was 24.9% (inactive); with HS 578T breast, 75.3% (inactive); in the assay on NCI/ADR-RES ovarian, 61.2% (inactive); in the assay on T-47D breast, 87.8% (inactive); with BT-549 breast it was 61% (inactive). For the same compound, the growth was 38.9% (inactive) with SW-620 colon, 77.3% (inactive) in the assay on MCF7 breast (10 µM unless noted), 42.7% (inactive) in the assay with HCT-116 colon and 59.6% (inactive) in the assay with KM12 colon.
